ALDH1A1 inh – blocks purified human ALDH1A1 activity; P00352; Purified ALDH1A1, NADH fluorescence, propionaldehyde substrate; Potency, µM (top dose mostly 75.3 µM), without a hit: at the highest dose activity, negative = inhibition, hits mostly inhibitors; 220,000 tested, 7.3% active; AID 1030; active = well fitted inhibition curve with a large enough effect, not every such curve was filed as active; inconclusive = small, poorly fitted or top-dose-only effect, or another doubt; inactive = no such curve, though single readings can be large or run the other way;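 also: potency is read from the fitted curve at half-maximal effect; plate controls were no enzyme wells and a reference inhibitor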
CBFb RUNX1 block – blocks binding between human CBF-beta and RUNX1; 230,000 tested, under 10 active; Potency, µM (doses to about 59.8 µM), without a hit: top-dose activity, negative = inhibition, most hits filed as inhibitors; AID 1477; AlphaScreen CBFb-His/RUNX1-biotin binding, biochemical; Q01196+Q13951; also: % of control where 0% means no effect
Target sequence (Q01196 whole entry, looked up): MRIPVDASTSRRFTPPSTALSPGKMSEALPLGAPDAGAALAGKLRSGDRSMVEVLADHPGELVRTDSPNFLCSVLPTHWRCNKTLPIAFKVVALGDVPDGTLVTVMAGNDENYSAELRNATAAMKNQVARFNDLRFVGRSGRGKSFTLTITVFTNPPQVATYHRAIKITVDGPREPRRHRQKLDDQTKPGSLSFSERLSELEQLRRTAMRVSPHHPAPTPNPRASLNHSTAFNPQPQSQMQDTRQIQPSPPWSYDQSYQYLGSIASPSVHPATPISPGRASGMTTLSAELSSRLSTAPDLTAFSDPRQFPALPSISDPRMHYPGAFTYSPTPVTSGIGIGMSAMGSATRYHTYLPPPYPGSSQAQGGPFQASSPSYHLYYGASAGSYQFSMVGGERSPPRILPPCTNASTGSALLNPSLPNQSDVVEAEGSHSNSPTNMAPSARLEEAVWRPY
Target sequence (Q13951 whole entry, looked up): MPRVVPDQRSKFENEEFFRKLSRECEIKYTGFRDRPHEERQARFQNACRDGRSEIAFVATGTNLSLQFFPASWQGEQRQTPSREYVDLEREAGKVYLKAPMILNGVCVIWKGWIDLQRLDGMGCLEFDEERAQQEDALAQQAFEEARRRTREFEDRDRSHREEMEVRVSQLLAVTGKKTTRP
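CBFb-His/RUNX1-biotin, 30 nM each, preincubated 20 min RT; compound 15 min RT; Ni + streptavidin beads 50 ng each, 90 min RT; AlphaScreen read.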
HttQ103 aggreg – mutant huntingtin aggregation inhibition. PC12 HttQ103-GFP aggregates, Acumen cytometry, 40 h. Potency, µM (doses to about 46.1 µM), inactives show at the top dose activity change, negative = inhibition, hits mostly inhibitors. 220,000 tested, 1.1% active; also: potency is read from the fitted curve at half-maximal effect; % is scaled to controls: 0 for no effect and ±100 for the full control effect; nearly all actives have a fitted effect of over 60% in size
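Aggregate formation scored by laser-scanning cytometer (488 excitation, 500–530 emission) in lysed PC12 cells expressing Q103-GFP after 100 nM tebufenozide induction; library tested in dose series, with ATPLite reagent added in the multiplex.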
HTT cytoprotect – protects HTT-Q103 PC12 cells, measured by ATP. PC12 HTT-Q103 induced, cytoprotection, ATP luminescence, 40 h. Potency, µM (doses to about 56.4 µM), for the others: cytoprotection (ATP increase), most hits filed as activators. 230,000 tested, 0.14% active; also: potency is read from the fitted curve at half-maximal effect; % of control where 0% means no effect; nearly all actives have a fitted effect of over 45% in size
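Huntington model: PC12 line, ecdysone-inducible HTTQ103 exon1–GFP, tebufenozide 100 nM. Test articles in a dose series. Endpoint luminescence from cellular ATP.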
PNC assembly inh – blocks assembly of the perinucleolar compartment. PC3M PTB-GFP, PNC prevalence imaging, 16 h; active compounds read low. 140,000 tested, 3.1% active. AID 2417. activity change (PNC), negative = inhibition, % at 10 µM;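 active = readout at or below -70, meaning at least 70% loss of cells showing the perinucleolar compartment, a nuclear body marking cancer cells; inconclusive = readout between -30 and a set limit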;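 also: plate controls were DMSO wells for no effect and camptothecin positive control wells for full effect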
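Read-out is percentage of cells bearing a perinucleolar compartment, from automated 20x imaging of fixed, Hoechst-stained PC3M PTB-GFP cells. Cells were seeded 4 h, then exposed 16 h to compound (23 nl of library stock) in duplicate plates.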
HPGD block – inhibitors of human 15-hydroxyprostaglandin dehydrogenase (HPGD); purified HPGD, NADH fluorescence kinetic, PGE2 substrate; 150,000 tested, 4.3% active; P15428; Potency, µM, inactives show at the highest dose activity change, negative = inhibition, hits mostly inhibitors; active = well fitted inhibition curve with a large enough effect, not every such curve was filed as active; inconclusive = small, poorly fitted or top-dose-only effect, or another doubt; inactive = no such curve, though single readings can be large or run the other way; also: potency is read from the fitted curve at half-maximal effect; % is scaled to controls: 0 for no effect and ±100 for the full control effect
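NADH formation kinetics: reaction with 30 uM PGE2 and 1 mM NAD+ (final), 20 nM enzyme, Tris-HCl pH 8 with Tween 20, after 15 min compound preincubation at room temperature. Fluorescence change, last versus first of five reads.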
* = called active by the depositor; ? = inconclusive; nt = not tested or not shown; ! = not confirmed by another sample; [ ] = remark or other dose. The list is not random: actives were taken first. Their share in the collection is about 11%. Unless noted, calls follow the shape of the dose curve; as a rule, active = well fitted curve in the direction sought with a large enough effect; inconclusive = small, poorly fitted or top-dose-only effect, or another doubt; inactive = no such curve, though single readings can be large; an effect the other way counts as inactive or inconclusive.

SMILES	ALDH1A1 inh	CBFb RUNX1 block	HttQ103 aggreg	HTT cytoprotect	PNC assembly inh	HPGD block
CN1C(=O)/C(=C/c2ccccc2OCc2ccc(C(=O)O)cc2)NC1=S	3%	2%	nt	nt	nt	nt
O=C(O)c1ccc(-n2ncc3c2/C(=C/c2cccc([N+](=O)[O-])c2)CC3)cc1	nt	-3%	-26%[9.22 µM]	-16%[10 µM]	nt	nt
O=S(=O)(c1ccc(Nc2ccc(-c3ccc4c(c3)OCCO4)nn2)cc1)N1CCCC1	?	-1%	6%[9.22 µM]	-60%	33	-29%
CSC(=NC#N)N1CCN(c2ccc([N+](=O)[O-])cc2)CC1	18µM*	-2%	21%[9.22 µM]	-21%	nt	nt
CCCn1c(CN2CCCCC2C)nc2c1c(=O)n(C)c(=O)n2C (configuration not stated)	6%	11%	-1%	8%[10 µM]	-95*	-2%
CCOC(=O)c1cc(CC)sc1NC(=O)C1CC(=O)NN1Cc1ccccc1 (configuration not stated)	4%	3%	10µM*	0%[10 µM]	15	nt
CCOC(=O)C1CCN(c2c(NCc3ccc(C(=O)O)cc3)c(=O)c2=O)CC1	nt	nt	nt	-5%	nt	nt
Cc1ccc(S(=O)(=O)NCC2CCC(C(=O)NCc3cccnc3)CC2)cc1 (configuration not stated)	6.3µM*	2%	-7%	4%	nt	nt
CC(=O)NCC(=O)OCC(=O)N1c2ccccc2Sc2ccccc21	25µM*	0%	2%	4%	nt	nt
O=C(CSCc1ccc(Cl)cc1)c1ccco1	?	2%	2%	-7%	3	22µM*
O=C(C/C(=N/O)c1ccccc1O)C(F)F	7%	2%	2%	0%	7	16µM*
CN1CC(c2ccccc2)C2(SC(=S)N(Cc3ccco3)C2=O)C12C(=O)Nc1ccccc12 (configuration not stated)	-2%	-25%	?	-2%	-7	-15%
COc1ccc(NC(=O)CC2C(=O)N(c3cccc(C)c3)C(=O)N2C2CCCCC2)cc1 (configuration not stated)	-2%	2%	-5%	-9%	?	0%
CN1C(=S)N(c2cccnc2)C(=O)/C1=C\c1ccc(C(C)(C)C)cc1	7.1µM*	-19%	-24%	-16%[10 µM]	nt	nt
CSc1cc(C)n(-c2ccccc2)c(=S)c1C(C)=O	3%	-2%	8%	-2%	?	-14%
O=C(CCCCCN1C(=O)c2ccccc2C1=O)NC1CCCC1	?	5%	0%	15%	-1	4.5µM*
Cn1nnnc1SCC(=O)N1c2ccccc2CCc2ccccc21	-7%	9%	13%	13%[0.074 µM]	?	4%
N#CC(C#N)=C1C=CC=CN1/C(=C\c1ccco1)C(=O)c1ccccc1	-7%	0%	3.2µM*	?	-2	22µM*
COc1ccccc1N1CCN(C(=O)c2cc(-c3cccc(Cl)c3)on2)CC1	20µM*	4%	22%	-12%	-25	-15%
O=C(c1cc(-c2cccc(O)c2)on1)N1CCCCC1	?	13%	-2%	-1%[10 µM]	?	4.5µM*
O=C(O)/C=C/C(=O)Nc1ccccc1SC(F)(F)F	11µM*	3%	?	2%[10 µM]	?	?
CC1Cc2ccccc2N1CC(=O)NC(=O)NCc1ccco1 (configuration not stated)	?	-2%	-5%	2%[10 µM]	-122*	-12%
O=C(Nc1nc2c(Br)cc(Br)cc2c(=O)s1)C1CCC1	nt	9%	10%[9.22 µM]	-6%[10 µM]	nt	nt
Cc1cc(NC(=O)CCCSc2nc(-c3ccco3)cc(C(F)(F)F)n2)no1	10%	3%	13%	-34%	35	-17%
Cn1c(=O)n(CC(=O)N2CCN(c3nnc(-c4ccccc4)c4ccccc34)CC2)c2ccccc21	-6%	9%	14µM*	-17%[10 µM]	-8	-3%
SMILES	ALDH1A1 inh	CBFb RUNX1 block	HttQ103 aggreg	HTT cytoprotect	PNC assembly inh	HPGD block
O=C(c1ccco1)N1CCN(c2nc(C3CC3)nc3c2nnn3Cc2ccccc2Cl)CC1	?	-11%	?	4%[10 µM]	-13	?
C/C(=N\NC(=O)c1ccncc1)c1cc2ccccc2oc1=O	13%	-15%	?	-8%[10 µM]	?	?
O=C(Cn1nc2ccccc2n1)N/N=C/c1cc(Cl)cc([N+](=O)[O-])c1O	14µM*	-16%	?	22%[10 µM]	nt	nt
CCOc1ccc2c(c1)nc(SCC(=O)c1cccs1)n2C	?	-2%	17%	-7%	48	-10%
O=C(CSCC(=O)NCc1ccco1)NCc1ccco1	?	1%	-24%	-13%[10 µM]	-19	-6%
Cc1nnc(SCC(=O)OC2CC(C)CCC2C(C)C)[nH]c1=O (configuration not stated)	?	5%	9%	-11%	-3	-6%
COc1ccccc1N1CCN(CCCNc2cc(=O)n(C)c(=O)n2C)CC1	3%	?	24%	32µM*!	nt	-5%
Cc1cccc(/C=N/n2c(-c3cc(-c4ccccc4)n[nH]3)n[nH]c2=S)c1	-7%	-11%	25%	?	-11	5µM*
Cc1ccc2[nH]c3c(NCCN4CCOCC4)ncnc3c2c1	-8%	-2%	-3%	12%[1.9 µM]	-84*	-15%
CC(C)C(CC(=O)NCc1ccco1)c1ccco1 (configuration not stated)	?	0%	6%	5%[10 µM]	35	14µM*
CCN(CC)C(=O)CSc1nc2c(sc(=S)n2-c2ccccc2)c(=O)[nH]1	?	-9%	-26%	-53%	nt	nt
Oc1ccc(Nc2nc(NCC3CCCO3)c3ccccc3n2)cc1 (configuration not stated)	-9%	-8%	1%	-17%[10 µM]	-8	-4%
CCOC(=O)/C(C#N)=C1/C=Cc2ccccc2N1CC	-8%	-28%	-11%	-2%	-99*	-17%
Cc1cccc(C)c1NC(=O)C(c1ccccc1)N1CCN(C(=O)c2ccco2)CC1 (configuration not stated)	25µM*	4%	-1%	nt	34	-7%
O=C(CSc1nc(Nc2ccccc2)nc(N2CCOCC2)n1)N1CCc2ccccc21	4%	-3%	-1%	9%[0.074 µM]	-117*	-8%
C#CCCCO/N=C1/C[C@@H](O)[C@@H](O)[C@@H]2[C@@H]3C(=O)N(c4cccc(Oc5ccccc5)c4)C(=O)[C@H]3CC[C@H]12	15%[13.5 µM]	8%[13.1 µM]	nt	-14%[10 µM]	nt	nt
Cc1ccccc1C(=O)NCCSc1ccccc1	-1%	1%	-21%	-12%	?	20µM*

High-throughput results (PubChem)
